Measurements: ChEMBL document CHEMBL3433997, “St. Jude Leishmania screening dataset” (2016)

What follows are compounds tested against Solute carrier family 2, facilitated glucose transporter member 1 (Homo sapiens) (UniProt P11166) (assay: ST_JUDE_LEISH: Cytotoxicity at 2uM final concentration against transgenic Leishmania Mexicana promastigotes LmGLUT1 that are glucose transport deficient and complemented with the human glucose transporter GLUT1. Activity is measured by DNA content using SYBR green in vitro).
Assay type: functional

Solute carrier family 2, facilitated glucose transporter member 1 (Homo sapiens), sequence (P11166 whole entry): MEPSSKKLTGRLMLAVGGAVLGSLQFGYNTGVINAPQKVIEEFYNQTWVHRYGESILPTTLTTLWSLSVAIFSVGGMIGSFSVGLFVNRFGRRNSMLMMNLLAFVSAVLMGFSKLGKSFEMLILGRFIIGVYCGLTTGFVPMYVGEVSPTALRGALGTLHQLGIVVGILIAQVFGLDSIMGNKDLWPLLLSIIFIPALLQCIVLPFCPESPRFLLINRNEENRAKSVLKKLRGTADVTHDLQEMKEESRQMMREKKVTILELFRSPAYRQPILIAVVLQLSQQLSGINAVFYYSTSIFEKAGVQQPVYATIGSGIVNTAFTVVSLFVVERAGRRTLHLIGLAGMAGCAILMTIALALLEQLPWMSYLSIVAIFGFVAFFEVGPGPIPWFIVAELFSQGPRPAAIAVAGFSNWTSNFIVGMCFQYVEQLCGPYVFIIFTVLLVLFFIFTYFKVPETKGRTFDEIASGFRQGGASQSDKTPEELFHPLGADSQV

Structure (SMILES) | inhibition [%]
N=c1n(Cc2ccccc2)c2ccccc2n1CC(O)c1ccc(Cl)cc1 (stereo not given) | 1.36
COc1cc(/C=C/C(=O)NC2CCC(N3CCC(c4ccccc4C)CC3)CC2)cc(OC)c1 (stereo not given) | -0.75
CC(O)C1CCCCN1C(=O)c1ccc(-c2ccc(-c3nc4cc(F)ccc4[nH]3)cc2)cc1 (stereo not given) | 3.95
O=C(NCCCCN1CCC(c2ccc(C(F)(F)F)cc2C(F)(F)F)CC1)c1ccc(NC(=O)c2ccc(Cl)cc2)cc1 | 0.67
N=C(N)NN=CC(=O)Nc1ccc(C(F)(F)F)cc1 | -0.81
CC(=O)c1cccc(NC(=O)NC2CCN(c3ccnc(Nc4ccc(F)cc4)n3)C2)c1 (stereo not given) | -1.36
O=C(Nc1cc(Cl)ccc1-n1cncn1)C1(c2ccccc2)CC1 | 2.59
OC(CNc1ccnc(Nc2cccc(OCCCN3CCOCC3)c2)n1)c1ccccc1 (stereo not given) | 0.76
NC1CCCN(Cc2cccc(-c3ccc(-c4nc5ccccc5[nH]4)cc3)c2)C1 (stereo not given) | 7.18
O=C(CCN1CCCCC1)Nc1ccc(Nc2nccc(NCC(O)c3ccccc3)n2)cc1 (stereo not given) | -1.33
C=CCOC(=O)N1CCC(CNCc2cccc(-c3ccc(-c4nc5cccc(C)c5[nH]4)s3)c2)C1 (stereo not given) | -0.28
COc1cccc2cc(C(=O)N[C@@H](CC(C)C)C(=O)N[C@H](/C=N/NC(=O)OC(C)(C)C)CC(=O)OC(C)(C)C)oc12 | 4.66
c1ccc(Oc2ccc(Nc3ccnc(Nc4cccc(CNCCCN5CCOCC5)c4)n3)cc2)cc1 | -3.58
Cc1ccc2nc(N/C(N)=N/C(=O)NC3CCCCC3)nc(C)c2c1 | 3.24
CS(=O)(=O)Cc1ccc(Nc2nccc(-c3c(-c4cccc(NC(=O)C5CCCCC5)c4)nn4ncccc34)n2)cc1 | 3.22
O=C(/C=C/c1ccc(Cl)cc1)NCCCCCN1CCC(c2c[nH]c3ccccc23)CC1 | 3.62
CN(C)c1ccc(-c2csc(C(=O)NC3CCN(Cc4ccc(C(C)(C)C)cc4)C3)c2)cc1 (stereo not given) | 5.6
CCCC[C@@H](C(=O)NCCc1ccc(Cl)cc1)N1C(=O)CCC1C(=O)Nc1ccc(Cl)c(Cl)c1 (stereo not given in full) | -0.33
COc1ccc(Nc2ncc3c(-c4cccc(NC(=O)c5ccc(N)cc5)c4)c[nH]c3n2)cc1OC | 9.74
CCCN(CCC)CCCN(CCCN(CCC)CCC)c1cc(C)nc(Nc2ccc3cc(Br)ccc3c2)n1 | 50.9

Structure (SMILES) | inhibition [%]
COc1cc2nc(NCCc3ccccc3)nc(NC(C)c3ccccc3)c2cc1OC (stereo not given) | 7.18
CCCCn1c(-c2ccco2)nc2c(c(=O)c3ccccc3n2C)c1=O | 8.79
CC(C)c1ccc(CN2CCCCC(NC(=O)c3cc(-c4ccccc4F)cs3)C2)cc1 (stereo not given) | 8.71
O=C(NCc1ccco1)c1ccc(CN2CCN(C(c3ccccc3)c3ccccc3)CC2)cc1 | 7.85
COc1cccc(C(=O)Nc2ccc(Nc3nc(C)cc(N4CCCCC4)n3)cc2)c1OC | 1.99
C[C@H](Cc1ccc(C[C@@H](C)NCC(O)c2cc(Cl)c(N)c(Cl)c2)cc1)NCC(O)c1cc(Cl)c(N)c(Cl)c1 (stereo not given in full) | 0.36
COc1ccc(C(C(=O)NC2CCN(C[C@H](O)c3ccnc4ccc(OC)cc34)CC2)N2CCN(Cc3ccccc3)CC2)cc1 (stereo not given in full) | 0.34
CCCCN(CCCC)CCNC(=O)c1ccc(-c2nc3cc(Cl)ccc3[nH]2)c(OCC)c1 | 4.49
CC(C)Cc1c(O)nc(SCCN2CCOCC2)[nH]c1=O | -0.96
Cc1cc(N/N=C/c2cccc([N+](=O)[O-])c2)c2ccc(F)cc2n1 | 3.46
O=C(/C=C/c1ccccc1)N1CCOC(CCN2CCC(c3ccccc3)CC2)(c2ccc(Cl)c(Cl)c2)C1 (stereo not given) | 13.3
COC1CCC(C(=O)Nc2ccc(-c3cccc(-c4nc5cccc(C)c5[nH]4)c3)cc2)CC1 (stereo not given) | 6.31
CC(C)C[C@@H](/C=N/NC(N)=O)NC(=O)[C@H](CC(C)C)NC(=O)[C@H](CC(C)C)NC(=O)OCc1ccccc1 | 5.02
CN(C)CCOc1cc(NC(=O)Nc2ccc(-c3ccncc3)c(Cl)c2)ccc1I | 2.24
CNCCNc1nccc(N2CCc3ncnc(Nc4ccc(OCc5cccc(F)c5)c(Cl)c4)c3C2)n1 | 3.85
C=CCCCNCC(NCCCNc1cc(=O)c2ccccc2[nH]1)c1cc(Br)cc(Br)c1 (stereo not given) | -2.22
Cc1nc(-c2ccc(-c3ccc(C(=O)Nc4ccc(I)c(OCC5CCCN5C)c4)cc3)c(C)c2)no1 (stereo not given) | 9.63
COc1cccc(CNC[C@@H](O)[C@H](Cc2ccccc2)NC(=O)c2cc3c4c(c2)c(C(C)C)cn4CCS(=O)(=O)N3C)c1 | 8.36
Cc1cccc(OC2CCN(c3ncc(C(=O)NCCCN4CCCC4=O)cc3Cl)CC2)c1 | 0.59
CCN(CC)CCCNc1nccc(N2CCc3ncnc(Nc4ccc(OCc5cccc(F)c5)c(Cl)c4)c3C2)n1 | 7.17
